Test results reported in publication PMC5540273 (PLoS ONE, 2017).

Legend:
Conditions in all cases: concentration: 1 μM,replicates: in singlicate; n = 1
CSNK1G1 = tested on: CSNK1G1
CSNK1G2 = tested on: CSNK1G2
CSNK1G3 = tested on: CSNK1G3
CSNK2A1 = tested on: CSNK2A1
CSNK2A2 = tested on: CSNK2A2
CTK = tested on: T1, CTK
T1 construct: gene MATK

DAPK1 = tested on: DAPK1
DAPK2 = tested on: DAPK2
DAPK3 = tested on: DAPK3
DCAMKL1 = tested on: T2, DCAMKL1
T2 construct: gene DCLK1
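Also: KINOMEscan kinase panel screen.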

CC(=O)c1c(-c2ccncc2)[nH]c(-c2ccncc2)c1C [GW493036]
%Inh (CSNK1G1): 84%
%Inh (CSNK1G2): 98.6%
%Inh (CSNK1G3): 98.6%
%Inh (CSNK2A1): 0%
%Inh (CSNK2A2): 8%
%Inh (CTK): 0%
%Inh (DAPK1): 0%
%Inh (DAPK2): 0%
%Inh (DAPK3): 19%
%Inh (DCAMKL1): 25%

NC(=O)c1ccc(-c2cc3ncnc(SCC(=O)O)c3s2)cc1
%Inh (CSNK1G1): 0%
%Inh (CSNK1G2): 17%
%Inh (CSNK1G3): 4%
%Inh (CSNK2A1): 74%
%Inh (CSNK2A2): 78%
%Inh (CTK): 0%
%Inh (DAPK1): 0%
%Inh (DAPK2): 0%
%Inh (DAPK3): 5%
%Inh (DCAMKL1): 20%

COC(=O)c1cccc(NC(=O)NC2CCN(c3ccnc(Nc4cc(OC)c(OC)c(OC)c4)n3)C2)c1 (stereo not shown) [GSK1379767]
%Inh (CSNK1G1): 16%
%Inh (CSNK1G2): 0%
%Inh (CSNK1G3): 19%
%Inh (CSNK2A1): 1%
%Inh (CSNK2A2): 29%
%Inh (CTK): 0%
%Inh (DAPK1): 2%
%Inh (DAPK2): 0%
%Inh (DAPK3): 21%
%Inh (DCAMKL1): 4%

CCn1c(-c2nonc2N)nc2cncc(Br)c21 [SB-738004]
%Inh (CSNK1G1): 5%
%Inh (CSNK1G2): 0%
%Inh (CSNK1G3): 7%
%Inh (CSNK2A1): 0%
%Inh (CSNK2A2): 21%
%Inh (CTK): 0%
%Inh (DAPK1): 39%
%Inh (DAPK2): 55%
%Inh (DAPK3): 46%
%Inh (DCAMKL1): 18%

O=c1[nH]cc(-c2ccc(O)cc2)c2sc(-c3ccncc3)cc12 [GSK1033723]
%Inh (CSNK1G1): 23%
%Inh (CSNK1G2): 0%
%Inh (CSNK1G3): 13%
%Inh (CSNK2A1): 9%
%Inh (CSNK2A2): 24%
%Inh (CTK): 0%
%Inh (DAPK1): 19%
%Inh (DAPK2): 27%
%Inh (DAPK3): 30%
%Inh (DCAMKL1): 8%

Cl.Nc1n[nH]c2cc(-c3ccccn3)ccc12 [GSK2189892]
%Inh (CSNK1G1): 11%
%Inh (CSNK1G2): 0%
%Inh (CSNK1G3): 31%
%Inh (CSNK2A1): 0%
%Inh (CSNK2A2): 0%
%Inh (CTK): 0%
%Inh (DAPK1): 0%
%Inh (DAPK2): 0%
%Inh (DAPK3): 19%
%Inh (DCAMKL1): 19%

Cc1cccc2c(-c3ccncc3)c(-c3ccc(F)cc3)nn12.Cl [GW461487]
%Inh (CSNK1G1): 11%
%Inh (CSNK1G2): 0%
%Inh (CSNK1G3): 26%
%Inh (CSNK2A1): 96.6%
%Inh (CSNK2A2): 10%
%Inh (CTK): 0%
%Inh (DAPK1): 18%
%Inh (DAPK2): 0%
%Inh (DAPK3): 0%
%Inh (DCAMKL1): 10%
